Where “and” joins values, the source holds several entries; their conditions need not be identical. Equal values may be shown once.
Experiment: A High Throughput Confirmatory Assay used to Identify Novel Compounds that Inhibit Mycobacterium Tuberculosis in the absence of Glycerol using Purified and Synthesized Compounds (8).
Type: functional

Compound | IC90
O=C(c1ccc(CNc2c(N3CCOCC3)c(=O)c2=O)cc1)N1CCC(c2ccccc2)CC1 | > 68.9 µM (active)
CC1CCCN(C(=O)c2ccc(CNc3c(N4CCCCC4)c(=O)c3=O)cc2)C1 (stereo unspecified) | > 100 µM (active)
CC1CC(C)CN(C(=O)c2ccc(CNc3c(N4CCCC4)c(=O)c3=O)cc2)C1 (stereo unspecified) | > 100 µM (active)
O=C(c1ccc(CNc2c(N3CCCC3)c(=O)c2=O)cc1)N1CC=C(c2ccccc2)CC1 | > 100 µM (active) and > 47.2 µM (active)
O=C(c1ccc(CNc2c(N3CCCC3)c(=O)c2=O)cc1)N1CCC(c2ccccc2)CC1 | > 100 µM (active)
CC(=O)c1ccc(NC(=O)c2ccc(CNc3c(N4CCOCC4)c(=O)c3=O)cc2)cc1 | > 100 µM (active)

Reference: ChEMBL document CHEMBL1201862, “PubChem BioAssay data set” (2004)
